{
  "source": "PubChem BioAssay (NCATS)",
  "note": "Results filed as inconclusive are left out. The source made the active and inactive calls. Calls come from the whole dose curve; as a rule, active = well fitted inhibition curve with a large enough effect; inconclusive = small, poorly fitted or top-dose-only effect; inactive = flat fitted curve, though single readings scatter. % is set by controls: 0 for no effect and ±100 for the full control effect; potency is the fitted concentration of half-maximal effect.",
  "data": [
    {"biological_target": "Ubiquitin carboxyl-terminal hydrolase 1 (Homo sapiens) (UniProt O94782)", "sequence (O94782 whole entry, looked up)": "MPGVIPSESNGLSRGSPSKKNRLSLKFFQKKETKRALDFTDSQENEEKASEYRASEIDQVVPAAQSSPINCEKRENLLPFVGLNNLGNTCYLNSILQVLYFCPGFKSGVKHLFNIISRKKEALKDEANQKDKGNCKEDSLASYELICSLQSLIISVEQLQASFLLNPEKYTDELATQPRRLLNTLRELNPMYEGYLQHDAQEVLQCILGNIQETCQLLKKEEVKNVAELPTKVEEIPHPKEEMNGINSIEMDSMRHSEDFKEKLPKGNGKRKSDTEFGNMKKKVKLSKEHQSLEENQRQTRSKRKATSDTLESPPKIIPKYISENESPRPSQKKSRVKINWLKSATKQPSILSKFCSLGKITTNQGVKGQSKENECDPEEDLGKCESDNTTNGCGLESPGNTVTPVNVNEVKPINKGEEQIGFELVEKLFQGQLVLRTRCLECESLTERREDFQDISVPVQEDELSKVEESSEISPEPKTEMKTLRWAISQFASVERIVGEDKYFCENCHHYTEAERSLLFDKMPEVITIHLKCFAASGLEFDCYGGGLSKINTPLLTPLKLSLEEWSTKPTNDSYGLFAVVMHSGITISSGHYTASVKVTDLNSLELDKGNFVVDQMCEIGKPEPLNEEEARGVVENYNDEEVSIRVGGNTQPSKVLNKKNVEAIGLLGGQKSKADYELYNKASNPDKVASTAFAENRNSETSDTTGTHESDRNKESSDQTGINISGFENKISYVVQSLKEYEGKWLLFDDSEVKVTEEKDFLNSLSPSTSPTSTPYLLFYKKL", "assay": "Inhibitors of USP1/UAF1: Pilot qHTS (AID 504865); note: nearly all actives have a fitted effect of over 35% in size;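 for activity change, negative = inhibition: rhodamine fluorescence freed from ubiquitin-rhodamine substrate followed over time; top concentration of the series differs between compounds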", "details": "purified USP1/UAF1, Ub-rhodamine cleavage fluorescence; series mostly up to 114 µM; activity change, negative = inhibition: at the top concentration", "how_it_was_run": "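USP1/UAF1 complex at 1 nM preincubated 15 min at room temperature with compound, then Ub-Rho substrate added at 150 nM final. Fluorescence (480/540 nm) read kinetically in 50 mM HEPES pH 7.8, 0.5 mM EDTA, 1 mM TCEP, 0.1 mg/ml BSA, 0.01% Tween-20.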", "values": [
      {"smiles": "[O]=[Bi][O][Bi]=[O]", "activity change, negative = inhibition": "0.348% (inactive)"},
      {"smiles": "CC/C=C\\C/C=C\\C/C=C\\C/C=C\\C/C=C\\C/C=C\\CCC(=O)O", "Potency": "50.1 µM (active)"},
      {"smiles": "O=C(O)COc1ccc(CCNS(=O)(=O)c2ccccc2)s1", "activity change, negative = inhibition": "-7.19% (inactive)"},
      {"smiles": "NCC(O)CC(=O)O", "note": "(stereo not given)", "activity change, negative = inhibition": "-7.98% (inactive)"},
      {"smiles": "Oc1ccc(Cl)c2c1CCC2", "activity change, negative = inhibition": "-14.5% (inactive)"},
      {"smiles": "COc1ccccc1N1CCN(CCCC(=O)c2ccc(F)cc2)CC1", "activity change, negative = inhibition": "-5.3% (inactive)"},
      {"smiles": "CC(C)(C)CC(C)(C)c1cc(Cc2cc(C(C)(C)CC(C)(C)C)cc(-n3nc4ccccc4n3)c2O)c(O)c(-n2nc3ccccc3n2)c1", "activity change, negative = inhibition": "-3.83% (inactive)"},
      {"smiles": "CSCCC(N)C(=O)O", "note": "(stereo not given)", "activity change, negative = inhibition": "-3.81% (inactive)"},
      {"smiles": "CCOC(=O)C1=C(COCCN)NC(C)=C(C(=O)OC)C1c1ccccc1Cl", "note": "(stereo not given)", "activity change, negative = inhibition": "-13.7% (inactive)"},
      {"smiles": "CS(=O)(=O)c1ccc([C@@H](O)[C@@H](COC(=O)CN)NC(=O)C(Cl)Cl)cc1", "activity change, negative = inhibition": "0.156% (inactive)"},
      {"smiles": "COC(=O)[C@@H](N)CS", "activity change, negative = inhibition": "4.74% (inactive)"},
      {"smiles": "O=C1N=C2SCCN2C(=O)C1Cc1ccc(Cl)cc1", "note": "(stereo not given)", "activity change, negative = inhibition": "1.97% (inactive)"},
      {"smiles": "COC(=O)C(CN)c1c[nH]c2ccc(OC)cc12", "note": "(stereo not given)", "activity change, negative = inhibition": "2.57% (inactive)"},
      {"smiles": "CN(C)CCC=C1c2ccccc2C(C)(C)c2ccccc21", "Potency": "56.2 µM (active)"},
      {"smiles": "COc1cc(NCCCC(C)N)c2ncccc2c1", "note": "(stereo not given)", "Potency": "11.2 µM (active)"},
      {"smiles": "CS(=O)(=O)OCC(O)C(O)COS(C)(=O)=O", "note": "(stereo not given)", "activity change, negative = inhibition": "2.25% (inactive)"},
      {"smiles": "CCCc1ccc(C(=O)O)cc1", "activity change, negative = inhibition": "-0.983% (inactive)"},
      {"smiles": "CCC(C)[C@@H](N)C(=O)O", "note": "(stereo not given in full)", "activity change, negative = inhibition": "1.41% (inactive)"},
      {"smiles": "N=C(N)c1ccc(/C=C/c2ccc(C(=N)N)cc2O)cc1", "activity change, negative = inhibition": "-11% (inactive)"},
      {"smiles": "O=P(O)(O)CP(=O)(O)O", "activity change, negative = inhibition": "-1.44% (inactive)"},
      {"smiles": "CC(C)OC(=O)Nc1ccc2nc(-c3cscn3)[nH]c2c1", "activity change, negative = inhibition": "-12.6% (inactive)"},
      {"smiles": "CCCCCCCCCCCCCCCCCCCCCC(=O)Nc1ccn([C@@H]2O[C@H](CO)[C@@H](O)[C@@H]2O)c(=O)n1", "activity change, negative = inhibition": "-2.04% (inactive)"},
      {"smiles": "OC1OC[C@@H](O)[C@H](O)[C@@H]1O", "note": "(stereo not given in full)", "activity change, negative = inhibition": "-4.16% (inactive)"},
      {"smiles": "O[C@@H]([C@H](O)[C@H](O)CBr)[C@H](O)CBr", "activity change, negative = inhibition": "4.31% (inactive)"},
      {"smiles": "CC1CCC(NC(=O)N(CCCl)N=O)CC1", "note": "(stereo not given)", "activity change, negative = inhibition": "7.05% (inactive)"},
      {"smiles": "CC(CNC(=O)c1cccnc1)NC(=O)c1cccnc1", "note": "(stereo not given)", "activity change, negative = inhibition": "-10.2% (inactive)"},
      {"smiles": "Oc1cc(O)cc(O)c1", "activity change, negative = inhibition": "-3.08% (inactive)"},
      {"smiles": "CCSc1ccc2c(c1)N(CCCN1CCN(C)CC1)c1ccccc1S2", "activity change, negative = inhibition": "4.17% [at 54.9 µM] (inactive)"},
      {"smiles": "CCN(CC)C(=S)S", "activity change, negative = inhibition": "-3.68% (inactive)"},
      {"smiles": "CC1C(=O)CC2C3(C)CCC2(C(C)C(=O)O)C(=O)C13", "note": "(stereo not given)", "activity change, negative = inhibition": "-2.2% (inactive)"},
      {"smiles": "C[N+]1(C)[C@@H]2CC(OC(=O)C(O)(c3cccs3)c3cccs3)C[C@H]1[C@@H]1O[C@@H]12", "note": "(stereo not given in full)", "activity change, negative = inhibition": "-9% (inactive)"},
      {"smiles": "CC(CC=O)CCCC(C)(C)O", "note": "(stereo not given)", "activity change, negative = inhibition": "-9.96% (inactive)"},
      {"smiles": "CCOC(=O)c1c[nH]c2cc(OCC(C)C)c(OCC(C)C)cc2c1=O", "activity change, negative = inhibition": "-6.26% (inactive)"},
      {"smiles": "O=C(O)CCC/C=C\\C[C@@H]1[C@@H](/C=C/[C@@H](O)COc2cccc(Cl)c2)[C@H](O)C[C@@H]1O", "activity change, negative = inhibition": "-0.0641% (inactive)"},
      {"smiles": "O=C(NNCNNC(=O)c1ccncc1)c1ccncc1", "activity change, negative = inhibition": "-3.63% (inactive)"}
    ]}
  ]
}
